Shown are actives, neighbours in structure and some others; about 2.3% of the full set was active somewhere.
M1 PAM parental = M1 PAM counterscreen hit in parental CHO-K1 cells; ATP EC20, Fluo-8 calcium fluorescence; 0% at ATP EC20, 100% at ATP max; activation, % at 3 µM; 360,000 tested, 0.02% active;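 active means activation above the run cutoff, the mean activation of all test compounds plus 3 SD, cut at about 40% in these data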;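 further: peak over basal fluorescence ratio in a 140 s read after ATP addition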
M1 PAM = positive allosteric modulators of human M1 muscarinic receptor. CHO-K1 hM1, Fluo-8 calcium fluorescence, ACh EC20; 0% = ACh EC20, 100% = maximal ACh. 360,000 tested, 0.088% active. activation, % at 3 µM; in the data active means activation above about 19%, passing the limit was not always enough
Target sequence (P11229 whole entry, looked up): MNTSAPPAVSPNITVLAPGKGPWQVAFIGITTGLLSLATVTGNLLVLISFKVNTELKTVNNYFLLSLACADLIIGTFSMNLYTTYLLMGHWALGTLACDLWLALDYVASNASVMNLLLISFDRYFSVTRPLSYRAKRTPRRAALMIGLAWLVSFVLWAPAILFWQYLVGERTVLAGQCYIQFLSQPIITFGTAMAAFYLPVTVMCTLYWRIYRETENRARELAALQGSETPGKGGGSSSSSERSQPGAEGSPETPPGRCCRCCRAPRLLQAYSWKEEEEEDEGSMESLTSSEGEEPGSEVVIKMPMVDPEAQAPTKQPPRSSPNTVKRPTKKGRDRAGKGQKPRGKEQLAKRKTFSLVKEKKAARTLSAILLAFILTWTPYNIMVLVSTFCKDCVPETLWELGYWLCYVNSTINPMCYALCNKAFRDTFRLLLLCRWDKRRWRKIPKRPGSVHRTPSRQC
M1 antag = antagonists of human M1 muscarinic receptor. P11229. CHO-K1 hM1, Fluo-8 calcium fluorescence, ACh EC80 antagonist. inhibition, % at 3 µM. 360,000 tested, 1.3% active. AID 588852;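 active means percent inhibition above its own plate's cutoff, namely the mean of that plate's compound wells plus 3 SD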;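 further: peak over basal fluorescence ratio during 140 s after agonist addition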
CHO-K1 Ca antag = M1 antagonist counterscreen hit in parental CHO-K1 cells | ATP-induced calcium, Fluo-8 fluorescence | inhibition, % at 3 µM | 360,000 tested, 0.6% active | AID 602250;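 active means inhibition above a per-plate cutoff, the plate's mean sample inhibition plus 3 SD, cut at about 24% in these data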
CHO-K1 Ca ag = nonselective activator or artifact in parental CHO-K1 cells. activation, % at 3 µM. 360,000 tested, 0.48% active. Fluo-8 calcium fluorescence; scaled to maximal ATP response, vehicle zero; in the data active means activation above about 15%;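 further: untransfected CHO-K1 host cells lacking M1 receptor as counterscreen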
CHRM1 agonist = agonists of human M1 muscarinic receptor; P11229; 360,000 tested, 0.33% active; activation, % at 3 µM; AID 588814; CHO-K1 hM1, Fluo-8 calcium fluorescence, agonist mode; 0% DMSO, 100% acetylcholine EC100;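 active means activation above the run's mean compound activation plus 3 SD, cut at about 16% in these data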;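 further: peak over basal fluorescence ratio within a 140 s kinetic read after compound addition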
Hits are given with their value; i = inactive; nt = not tested or not shown; ! = not confirmed by another sample.

SMILES	M1 PAM parental	M1 PAM	M1 antag	CHO-K1 Ca antag	CHO-K1 Ca ag	CHRM1 agonist
C=CCN1C(=O)C(CC(=O)NCC)SC1=Nc1ccccc1CC (configuration not stated)	i	i	i	i	i	i
CC1(C)C2CCC(C2)C1(C)NC(=O)CN1CCN(Cc2ccccc2)CC1 (configuration not stated)	i	i	i	i	i	i
O=C(COC(=O)/C=C/c1ccccc1)Nc1ccc2c(c1)OCCO2	i	27	i	i	i	i
Cc1cc(C)cc(OCC(O)CN2CCC(CN3C(=O)c4cccc5cccc(c45)C3=O)CC2)c1 (configuration not stated)	i	i	48	i	i	i
Cc1cc(N2CCN(C)CC2)nc2ccc(NC(=S)N3CCN(c4ccc(Cl)cc4)CC3)cc12	i	i	i	i	i	i
CCN=C1S/C(=C\c2ccc(N3CCOCC3)cc2C)C(=O)N1CC	i	i	i	i	i	i
CN(C)CCOC(=O)C1(c2ccccc2)CCCC1	i	i	100	i	i	i
CSc1cccc(NS(=O)(=O)c2cc(Br)cnc2N)c1	i	i	62.5	i	i	i
COc1ccc(F)c(CN(C)CC2CCCN(CCc3ccc(F)cc3)C2)c1 (configuration not stated)	i	i	33.1	i	i	i
CC(=O)c1c(N2CCCCC2)nc(=S)n(-c2ccccc2)c1C	i	i	i	i	i	i
NC(=O)CCN1CCN(CCOC2Cc3cc(Cl)ccc3Sc3ccccc32)CC1 (configuration not stated)	i	i	i	i	i	i
CCc1nc2ccc(C(=O)NCC3CCCCC3)cn2c1N(C)C(=O)c1cccc(OC)c1	i	i	i	i	i	i
COC(=O)c1ccc(CSc2nc3ccccc3c(=O)n2Cc2ccco2)o1	i	i	36	i	i	i
COc1cc(/C=C2\CC/C(=C\c3ccc(OCCO)c(OC)c3)C2=O)ccc1OCCO	i	i	i	i	30.6	32.4
Cc1ccc(NC(=S)NC(=O)Cc2ccccc2)c(O)c1	i	i	i	i	i	17.9
Cc1ccc2c(c1)nnn2C1CCN(S(=O)(=O)c2ccc(C(=O)O)cc2)CC1	i	i	i	i	i	i
CCOc1c(OC(C)=O)ccc(/C=C/c2ccc3cccc(OC(C)=O)c3n2)c1[N+](=O)[O-]	i	i	i	i	i	i
CCOC(=O)N1CCN(C(=O)c2c[nH]c3ccc(S(=O)(=O)N(C)c4cccc(C)c4)cc3c2=O)CC1	i	i	i	i	i	i
FC(F)(F)c1cccc(/C=N/NC(=S)NC2CCCCC2)c1	i	i	i	i	19	i
CC(CC(=O)Nc1ccc(Cl)c(S(=O)(=O)N2CCOCC2)c1)c1ccccc1 (configuration not stated)	i	i	i	i	15	i
CC(NC(=O)c1cccnc1Sc1ccccc1)c1ccc(S(N)(=O)=O)cc1 (configuration not stated)	i	i	i	i	i	i
CN(CCCN1CCCCC1)C(=O)c1cc(COc2ccc(F)cc2F)on1	i	i	38	i	i	i
CN1CCN(CC#CCC(O)(c2ccccc2)c2ccccc2)CC1	i	i	i	i	i	i
Cn1c(-c2ccc3c(c2)OCO3)cnc1NCc1cccc(Cl)c1	i	i	73.7	i	i	i
Cc1ccc(NS(=O)(=O)c2cc(Br)cnc2N)cc1C	i	i	99.5	i	i	i
SMILES	M1 PAM parental	M1 PAM	M1 antag	CHO-K1 Ca antag	CHO-K1 Ca ag	CHRM1 agonist
CC1(C)C2CCC(C2)C1(C)NC(=O)C[N+](C)(C)C (configuration not stated)	i	i	i	i	23	i
COc1ccc(NC(=O)CSc2nnc(NC(=O)c3ccc(S(=O)(=O)N4CCOCC4)cc3)s2)cc1	i	i	i	i	i	i
Nc1nc(CN2CCC(Cc3ccccc3)CC2)nc(Nc2ccccc2)n1	i	i	31	i	i	i
Cc1cccc(C)c1OCc1nnc(SCC(=O)Nc2nccs2)o1	i	i	25	i	i	i
O=C(Cc1ccc(Br)cc1)Nc1ncc([N+](=O)[O-])s1	i	i	i	24	16	i
CC1/C(=N/O)CC(c2ccccc2)NC1c1ccccc1 (configuration not stated)	i	i	i	i	i	i
CCOC(=O)c1ccc(CNCc2ccccc2)cc1	i	i	52	i	i	i
O=c1c(Cl)c(N2CCNCC2)cnn1C12CC3CC(CC(C3)C1)C2	i	i	35	i	i	i
COc1ccc(C(c2nnnn2-c2ccc(OC)cc2)N2CCN(C/C=C/c3ccccc3)CC2)cc1 (configuration not stated)	i	i	74	i	i	i
CCN(CC)CCOC(=O)c1ccc(NC(=O)CCCN2C(=O)/C(=C/c3cccs3)SC2=S)cc1	i	i	36	i	i	i
CN(C)c1cc[n+](CC(=O)Nc2ccc(Oc3ccccc3)cc2)cc1	i	i	64	i	i	i
CCn1c(=O)n(CC(=O)Nc2ccc(F)cc2)c(=O)c2ccccc21	i	i	i	29.1	i	i
CCOc1cccc(-c2c(C(=O)N/N=C/c3sccc3C)nnn2-c2nonc2N)c1	i	i	i	i	i	i
O=c1c(C(c2ccc(O)cc2)c2c(O)nc3n(c2=O)CCS3)c(O)nc2n1CCS2	i	i	i	24	i	i
CN(C)c1ccc(O)c2c1CC1CC3[C@@H](N(C)C)C(=O)C(C(N)=O)=C(O)[C@]3(O)C(=O)C1=C2O (some centres not stated)	i	i	i	i	i	i
CCN(CC)S(=O)(=O)c1ccc(NC(=O)C2c3ccccc3Oc3ccccc32)cc1	i	i	i	i	i	20
CC1CCN(C(C)C(=O)Nc2cc(S(=O)(=O)N3CCCCC3)ccc2Cl)CC1 (configuration not stated)	i	i	i	i	i	i
O=C(O)c1ccc(N/N=C/C=C/c2ccc([N+](=O)[O-])o2)cc1	i	i	35.9	i	i	27.1
COc1ccccc1OCCNC(=O)CSC(=S)N1CCCC1	i	i	i	i	i	i
Cc1ccc2cc(CN(Cc3cccs3)Cc3nnnn3CC3CCCO3)c(=O)[nH]c2c1C (configuration not stated)	i	i	i	24	i	i
O=[N+]([O-])c1cc(C(F)(F)F)cc([N+](=O)[O-])c1NCCNC(=S)Nc1ccc(Cl)c(Cl)c1	i	i	i	27	i	i
CC1Sc2ccc(S(=O)(=O)N3CCC(C(=O)Nc4ccc(Cl)cc4)CC3)cc2NC1=O (configuration not stated)	i	i	45	31	i	i
N#C/C(=C/c1ccc(N2CCCCC2)o1)C(=O)Nc1ccc2ccccc2c1	i	i	87	85	266	240
COc1cc(CN2CCC(Cc3ccccc3)CC2)c([N+](=O)[O-])cc1OC	i	i	i	i	i	i

Screening results: PubChem, The Scripps Research Institute Molecular Screening Center
